MITF inh: inhibitors of MITF, primary screen, MITF inhibitor project, cell-based, luminescence; AID 2240, 2010; TRPM1 promoter luciferase, 24 h; 37,000 tested, 0.28% active; inhibition, % (test concentration not listed); in the data active = inhibition above about 85%; inconclusive = no clear call, values can overlap the other calls; inactive = below about 68%;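 note: human melanocyte line stably carrying TRPM1 promoter luciferase reporter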
YB-1 expression: inhibitors of YB-1 gene expression, primary screen, cell-based, fluorescence; U2OS, qRT-PCR YB-1 vs CDIP delta delta Cp, 16 h; hits give high values; zero = DMSO, each unit about twofold; delta delta Cp (YB-1 minus CDIP) (no concentration beside the values); 30,000 tested, 0.37% active;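 active = delta delta Cp rounded down to an integer at or above 3, about 3 SD of DMSO wells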;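 note: higher means less YB-1 transcript or more CDIP transcript relative to DMSO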
PD-1 reverse act: activators reversing PD-1 mediated T-cell inhibition, primary screen, luminescence, primary human CD4 T cells, PD-L1 beads; CellTiter-Glo 96 h; 29,000 tested, under 10 active; activation, % (test concentration not listed); call rule not given here;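 note: 0% = median vehicle wells and 100% = positive control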
NOMO-1 viab: NOMO-1 AML cell viability reduction, primary screen, STK33 inhibitor project, CellTiter-Glo luminescence | NOMO-1 AML viability, 72 h | inhibition, % (no concentration beside the values) | 37,000 tested, 7.5% active | AID 2330, 2010; in the data active = inhibition above about 80%; inconclusive = no clear call, values can overlap the other calls
Hedgehog inh: Hedgehog pathway signaling inhibitors, primary screen, luminescence, Shh-LIGHT2 cells, Gli-luciferase; Shh-LIGHT2 Gli-luciferase reporter, 30 h; inhibition, % (no concentration beside the values); 22,000 tested, 2.1% active;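 active = mean inhibition across valid replicates above about 65%, limit read from the data; inconclusive = mean under the limit, yet half or more replicates past it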;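 note: pathway switched on by Shh-conditioned medium diluted 1 in 25 in low serum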
Starred values were filed as active, the others as inactive; ? = inconclusive; . = not tested or not shown. An excerpt weighted towards active compounds, which were near 7.4% of everything screened.

SMILES | MITF inh | YB-1 expression | PD-1 reverse act | NOMO-1 viab | Hedgehog inh
C[C@H](CO)N1C[C@H](C)[C@H](CN(C)Cc2ccc(C(=O)O)cc2)Oc2ccc(NS(=O)(=O)c3ccc(F)cc3)cc2C1=O | 2 | -0.08 | 4 | -8 | .
CCCCCCCCNC(C)C(O)c1ccc(SC(C)C)cc1 (centres undefined) | 11 | -0.12 | . | 120* | 57
Cc1ccc(C(=O)CC2(O)C(=O)N(Cc3cccc4ccccc34)c3ccccc32)cc1 (centres undefined) | 40 | . | . | 32 | .
COc1ccc(CN2C(=O)C(O)(CC(=O)c3ccc4c(c3)CCCC4)c3ccccc32)cc1OC (centres undefined) | 0 | . | -2 | 47 | .
c1ccc(-n2ncc3c(N4CCc5ccccc54)ncnc32)cc1 | -19 | 0.26 | 3 | -4 | -126
CC(C)NC(=O)N(C)C[C@H]1Oc2ccc(NS(=O)(=O)c3ccccc3)cc2CC(=O)N([C@H](C)CO)C[C@H]1C | -10 | -0.13 | 0 | 1 | 23
Cc1cccc(Nc2ccncc2S(=O)(=O)NC(=O)NC(C)C)c1 | -2 | -0.11 | . | 13 | -72
NC[C@@H]1O[C@H](c2ccccc2)Cc2c1ccc(O)c2O | 13 | -0.13 | . | 112* | 35
C[C@H](CO)N1C[C@H](C)[C@H](CN(C)Cc2ccc(C(F)(F)F)cc2)Oc2c(NC(=O)Nc3ccc4c(c3)OCO4)cccc2C1=O | 9 | 0.21 | -4 | ? | -24
CCOC(=O)N1CC=C2C(C1)C(c1cccc(C(F)(F)F)c1)C(C#N)=C(N)C2(C#N)C#N (centres undefined) | 9 | -0.51 | -23 | 113* | 17
C[C@H](CO)N1C[C@H](C)[C@H](CN(C)Cc2ccc(C(F)(F)F)cc2)Oc2c(NC(=O)Nc3ccc(C(F)(F)F)cc3)cccc2C1=O | 21 | 0.011 | -5 | 110* | -43
CC12CCC(CC(=O)c3ccccc3)(CC1)CC2 | -37 | 0.74 | -1 | 43 | .
Cc1noc(C)c1S(=O)(=O)Nc1ccc2c(c1)C(=O)N([C@@H](C)CO)C[C@@H](C)[C@@H](CN(C)Cc1ccc(C(=O)Nc3ccccc3N)cc1)O2 | 6 | -0.31 | -1 | 108* | .
C[C@@H]1CN([C@H](C)CO)C(=O)c2cccc(NS(=O)(=O)c3cccs3)c2O[C@H]1CN(C)C(=O)NC1CCCCC1 | -9 | -0.23 | 1 | 13 | -2
C=C1[C@@H]2CC[C@H]3[C@@]4(C)C(C[C@H](OC(=O)[C@]5(C)O[C@@H]5C)[C@]3(C2)[C@@H]1OC(C)=O)[C@](C)(C(=O)OC)CC[C@H]4OC(C)=O (some centres undefined) | -20 | 0.79 | -1 | 88* | 8
CC1(C)Cc2nc3sc4c(SCC(=O)NCc5ccccc5)ncnc4c3cc2CO1 | -2 | . | -7 | 119* | .
Cc1ccc(SCCC(=O)Nc2cccnc2)cc1 | 14 | . | 0 | 23 | .
C[C@H](CO)N1C[C@H](C)[C@H](CN(C)Cc2ccc(C(=O)Nc3ccccc3N)cc2)Oc2ccc(NC(=O)Nc3cccc4ccccc34)cc2CC1=O | 24 | -0.57 | -5 | 141* | .
C[C@@H]1CN([C@@H](C)CO)C(=O)c2cccc(NC(=O)C3CCOCC3)c2O[C@H]1CN(C)S(=O)(=O)c1ccc(Cl)cc1 | -14 | -0.11 | 1 | -7 | -11
Cc1ccc(S(=O)(=O)Nc2ccc3c(c2)C(=O)N([C@@H](C)CO)C[C@@H](C)[C@@H](CN(C)Cc2ccc(-c4ccccc4)cc2)O3)cc1 | -6 | -0.21 | -1 | 101* | -33
Fc1ccc(N2CCN(CCC3OCCc4ccccc43)CC2)cc1 (centres undefined) | 3 | -0.028 | . | 37 | 8
CN1C(=O)C(O)(CC(=O)c2ccco2)c2cc(Cl)ccc21 (centres undefined) | 24 | . | 1 | 133* | .
CCCCCCCC/C=C\CCCCCCCc1cccc(O)c1C(=O)O | 11 | -0.28 | 1 | 35 | 66*
CC(C)NC(=O)Nc1ccc2c(c1)CC(=O)N([C@H](C)CO)C[C@H](C)[C@H](CN(C)C(=O)Nc1ccc(F)cc1)O2 | -12 | -0.23 | . | 16 | 77*
C[C@@H]1CN([C@H](C)CO)C(=O)c2cccc(NS(=O)(=O)c3ccc(F)cc3)c2O[C@@H]1CN(C)Cc1ccc(C(=O)Nc2ccccc2N)cc1 | 6 | 0.06 | -2 | 127* | .
SMILES | MITF inh | YB-1 expression | PD-1 reverse act | NOMO-1 viab | Hedgehog inh
Cc1c(CO)c2ccccc2n1Cc1ccccc1C#N | 14 | . | -5 | 121* | .
COc1ccc(NC(=O)Nc2ccc3c(c2)C(=O)N([C@H](C)CO)C[C@H](C)[C@@H](CN(C)Cc2ccc(Cl)c(Cl)c2)OCCCC[C@@H](C)O3)cc1 | 20 | 0.24 | . | 43 | 21
CC(C)c1ccc(NCC(O)COc2ccc(Cl)c(Cl)c2)cc1 (centres undefined) | 1 | -0.48 | -3 | 117* | -46
C[C@H]1CN([C@@H](C)CO)C(=O)c2cccc(NC(=O)c3ccc(-c4nccs4)cc3)c2O[C@H]1CN(C)Cc1ccc(-c2ccccc2)cc1 | -5 | 0.18 | -3 | 58 | 19
CCOc1ccc(C(=O)Nc2ccc(NC(=O)c3ccccc3)c(C)c2)cc1Br | -2 | -0.28 | 0 | 58 | 96*
C[C@@H]1CN([C@@H](C)CO)C(=O)c2cccc(NC(=O)Nc3ccc4c(c3)OCO4)c2O[C@@H]1CN(C)Cc1ccc(C(=O)O)cc1 | -10 | -0.15 | 2 | 0 | -10
C[C@H]1CN([C@@H](C)CO)C(=O)CCCn2nncc2CO[C@@H]1CN(C)Cc1ccncc1 | . | -0.0068 | . | . | .
C[C@@H]1CN([C@H](C)CO)C(=O)c2cccc(NC(=O)CCCCCC(=O)Nc3ccccc3N)c2O[C@@H]1CN(C)Cc1ccccc1 | -25 | -0.7 | 1 | 48 | .
CC(=O)Nc1nonc1-c1nc2ccccc2n1Cc1ccccc1Br | 11 | . | -4 | 115* | .
CCOC(=O)CS(=O)(=O)c1nc(-c2ccc(F)cc2)cc(C(F)(F)F)n1 | 42 | . | -16 | 135* | .
O=C(CSc1nnc(-c2ccccc2O)n1-c1ccccc1)N1CCc2ccccc21 | 24 | . | -2 | 47 | .
COc1ccc(Cl)cc1Nc1nc(N)nc(-c2cc3ccccc3o2)n1 | 28 | . | . | 95* | .
C[C@H]1CN([C@@H](C)CO)C(=O)Cc2cc(NC(=O)Nc3ccc(F)cc3)ccc2O[C@@H]1CN(C)S(=O)(=O)c1ccc(F)cc1 | -11 | -0.19 | 0 | 25 | -35
